A number with no mark means an inactive call. Inconclusive results are not listed. Entries that show only a call come without a potency. Active and inactive are the calls of the source. Unless noted, calls follow the shape of the dose curve; as a rule, active = well fitted curve in the direction sought with a large enough effect in the repeat runs; inconclusive = weak or mixed curves; inactive = no such curve, though single readings can be large; an effect the other way counts as inactive or inconclusive.
Assays:
[1] = target: Thyrotropin receptor (Homo sapiens) (UniProt P16473); assay: qHTS assay to identify small molecule agonists of the thyroid stimulating hormone receptor (TSHR) signaling pathway (AID 1224843; calls by dose curve; also: nearly all actives have a fitted effect of over 45% in size)
Sequence of Thyrotropin receptor (Homo sapiens) (P16473 whole entry, looked up): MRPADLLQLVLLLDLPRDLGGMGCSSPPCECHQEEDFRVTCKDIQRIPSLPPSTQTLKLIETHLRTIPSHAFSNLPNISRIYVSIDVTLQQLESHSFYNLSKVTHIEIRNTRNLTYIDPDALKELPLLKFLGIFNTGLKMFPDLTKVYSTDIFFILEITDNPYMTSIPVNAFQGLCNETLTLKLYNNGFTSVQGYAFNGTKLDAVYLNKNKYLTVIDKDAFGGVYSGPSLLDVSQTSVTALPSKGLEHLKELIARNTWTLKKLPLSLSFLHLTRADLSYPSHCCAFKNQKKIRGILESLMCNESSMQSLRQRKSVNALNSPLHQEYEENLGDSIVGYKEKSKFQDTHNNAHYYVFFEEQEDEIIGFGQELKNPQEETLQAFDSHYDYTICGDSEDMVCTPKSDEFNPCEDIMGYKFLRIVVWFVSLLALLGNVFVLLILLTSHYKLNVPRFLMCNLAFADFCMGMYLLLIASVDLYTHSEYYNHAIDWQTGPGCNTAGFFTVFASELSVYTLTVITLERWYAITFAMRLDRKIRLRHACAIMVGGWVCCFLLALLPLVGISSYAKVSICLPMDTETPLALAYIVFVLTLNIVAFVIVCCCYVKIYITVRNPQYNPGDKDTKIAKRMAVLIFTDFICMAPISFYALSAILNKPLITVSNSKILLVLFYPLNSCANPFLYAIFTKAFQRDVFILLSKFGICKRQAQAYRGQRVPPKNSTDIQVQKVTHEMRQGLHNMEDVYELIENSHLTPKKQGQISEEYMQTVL
Method in brief: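 Agonist-mode screen: TSHR HEK293 cells received test chemicals for half an hour at room temperature, then HTRF cAMP detection reagents for one hour prior to fluorescence measurement. Each chemical ran as a 15-concentration series, triplicated.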

[2] = qHTS assay to identify small molecule agonists of the hypoxia (HIF-1) signaling pathway - cell viability counter screen (AID 1224844; calls by dose curve; also: nearly all actives have a fitted effect of over 50% in size)
Method in brief: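 Cytotoxicity was measured in parallel with the HRE-driven beta-lactamase readout: after 17 hrs of compound exposure at 37C, HRE-bla ME-180 cells received CellTiter-Glo and luminescence was recorded 30 min later.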

[3] = qHTS assay to identify small molecule agonists of H2AX (AID 1224845; active = well fitted activation curve with a large enough effect in the signal ratio in the repeat runs, not every such curve was filed as active; the % refers to the signal ratio)
Method in brief: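 Wild-type CHO-K1 cells, plated overnight, exposed 3hr at 37C to 15 concentrations (0.76% DMSO final). Lysed, then HTRF anti-pH2AX (S139) cryptate and anti-H2AX-d2 antibodies, 24 hr room temperature; 665/620 nm emission read.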

[4] = qHTS assay to identify small molecule agonists of H2AX - cell viability counter screen (AID 1224847; calls by dose curve; also: top concentration of the series differs between compounds; nearly all actives have a fitted effect of over 30% in size)
Method in brief: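 For this counter screen, overnight-attached CHO-K1 cells received test compounds (15 concentrations, 0.76% DMSO final); 3 hr later at 37C, CellTiter-Glo reagent was added and luminescence recorded after 30 min at room temperature.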

[5] = qHTS RealTime-Glo MT Cell Viability Assay in HepG2 cells - 24 hour (AID 1224867); also: nearly all actives have a fitted effect of over 50% in size
Method in brief: (§1)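 Viability was tracked continuously by NanoLuc luminescence from prosubstrate reduced by living HepG2 cells, at successive time points over 40 h of compound exposure. Cells with reagent were preincubated 5 h at 37 °C before compound addition.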

[6] = qHTS RealTime-Glo MT Cell Viability Assay in HEK293 cells - 32 hour (AID 1224868); also: top concentration of the series differs between compounds; nearly all actives have a fitted effect of over 50% in size
Method in brief: (§2)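 Viability tracked continuously by luminescence as live cells reduce a prosubstrate for NanoLuc; HEK293 cells preincubated 5 h, compound-treated at 37 C, and read at 0, 8, 16, 24, 32 and 40 h.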

[7] = A CellTox Green Cytotoxicity Assay to monitor cytotoxicity in HEK293 cells - 0 hour (AID 1224869); also: nearly all actives have a fitted effect of over 50% in size; also: potency is read from the fitted curve at half-maximal effect
Method in brief: (§3)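 Cells (HEK293, 600/well) and dye reagent are dispensed together. After 5 h at 37 C, 23 nL compound is pinned in. Plates stay at 37 C for 40 h with fluorescence read at 0h, 8h, 16h, 24h, 32h and 40h.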

[8] = qHTS RealTime-Glo MT Cell Viability Assay in HepG2 cells - 40 hour (AID 1224870); also: nearly all actives have a fitted effect of over 50% in size
Method in brief: (§4)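 HepG2 cells (600/well) mixed with RealTime-Glo MT reagent, settled 5 h at 37 C/5% CO2 before compound addition. Nonlytic NanoLuc luminescence from viable-cell prosubstrate reduction read repeatedly during 40 h treatment at 37 C.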

[9] = A CellTox Green Cytotoxicity Assay to monitor cytotoxicity in HEK293 cells - 40 hour (AID 1224871); also: nearly all actives have a fitted effect of over 45% in size; also: potency is read from the fitted curve at half-maximal effect
Method in brief: as §3

[10] = qHTS RealTime-Glo MT Cell Viability Assay in HEK293 cells - 16 hour (AID 1224872)
Method in brief: as §2

[11] = qHTS RealTime-Glo MT Cell Viability Assay in HepG2 cells - 8 hour (AID 1224873); also: nearly all actives have a fitted effect of over 55% in size
Method in brief: as §4

[12] = qHTS RealTime-Glo MT Cell Viability Assay in HEK293 cells - 40 hour (AID 1224874); details: RealTime-Glo luminescence; max response: active compounds read low; also: nearly all actives have a fitted effect of over 50% in size
Method in brief: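 Real-time viability in HEK293: signal arises when living cells convert a prosubstrate for NanoLuc in the medium, so luminescence tracks viable cell number. Compound (23 nL, DMSO) added 5 h post-seeding; kinetic reads at 0–40 h, 37 C.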

[13] = A CellTox Green Cytotoxicity Assay to monitor cytotoxicity in HEK293 cells - 24 hour (AID 1224875); also: nearly all actives have a fitted effect of over 45% in size; also: potency is read from the fitted curve at half-maximal effect
Method in brief: as §3

[14] = A CellTox Green Cytotoxicity Assay to monitor cytotoxicity in HepG2 cells - 16 hour (AID 1224876); also: nearly all actives have a fitted effect of over 45% in size; also: potency is read from the fitted curve at half-maximal effect
Method in brief: (§5)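 Cells and non-lytic dye reagent are dispensed together (600 HepG2 cells/well) and incubated 5 h before DMSO compound transfer. Kinetic fluorescence is then recorded in the same wells during 40 h at 37 C.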

[15] = qHTS RealTime-Glo MT Cell Viability Assay in HepG2 cells - 32 hour (AID 1224877); also: nearly all actives have a fitted effect of over 55% in size
Method in brief: as §1

[16] = A CellTox Green Cytotoxicity Assay to monitor cytotoxicity in HepG2 cells - 24 hour (AID 1224878); also: nearly all actives have a fitted effect of over 45% in size
Method in brief: as §5

[17] = A CellTox Green Cytotoxicity Assay to monitor cytotoxicity in HepG2 cells - 40 hour (AID 1224879); also: nearly all actives have a fitted effect of over 40% in size; also: potency is read from the fitted curve at half-maximal effect
Method in brief: as §5

[18] = qHTS assay to identify small molecule antagonists of the estrogen related receptor (ERR) signaling pathway from Tox21 library (AID 1224848); also: nearly all actives have a fitted effect of over 50% in size
Method in brief: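 Quantitative high-throughput format: ERR reporter cells (2,000/well) pre-incubated 6 h, treated 18 h at 37 C with compounds in DMSO alongside positive and negative controls, then read by ONE-Glo luminescence.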

[19] = qHTS assay to identify small molecule agonists of the estrogen related receptor (ERR) signaling pathway from Tox21 library (AID 1224849; calls by dose curve; also: nearly all actives have a fitted effect of over 15% in size); details: ERR reporter cell line, ONE-Glo luciferase, 18 h; at 92.4 µM (top of the series) unless noted
Method in brief: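 Cells carrying the ERR reporter were plated and allowed to settle for 6 h, exposed to library compounds for 18 h at 37 C, then lysed with ONE-Glo and luminescence measured.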

[20] = qHTS assay to identify small molecule agonists of the hypoxia (HIF-1) signaling pathway (AID 1224846; active = well fitted activation curve with a large enough effect in the signal ratio in the repeat runs, not every such curve was filed as active; the % refers to the signal ratio)
Method in brief: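 Compounds from the Tox21 10K library, dissolved in DMSO, are tested for induction of a hypoxia response element–controlled beta-lactamase reporter in ME-180 cells. Exposure lasts 17 hrs at 37C after a 5 hr settling period, followed by CCF4-AM FRET substrate.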

c1ccc([C@H]2CN3CCSC3=N2)cc1
Potency [1]: inactive
Potency [2]: inactive
outcome [3]: inactive
Potency [4]: inactive
Potency [5]: inactive
Potency [6]: inactive
Potency [7]: inactive
Potency [8]: inactive
Potency [9]: inactive
Potency [10]: inactive
Potency [11]: inactive
max response [12]: 3.46%
Potency [13]: inactive
Potency [14]: inactive
Potency [15]: inactive
Potency [16]: inactive
Potency [17]: inactive

CC(C(=O)O)c1ccc(CC2CCCC2=O)cc1 (centres undefined)
Potency [1]: inactive
Potency [2]: inactive
outcome [3]: inactive
Potency [4]: inactive
Potency [5]: inactive
Potency [6]: inactive
Potency [7]: inactive
Potency [8]: inactive
Potency [9]: inactive
Potency [10]: inactive
Potency [11]: inactive
max response [12]: -1.24%
Potency [15]: inactive
Potency [16]: inactive
Potency [17]: inactive

CC(C)NCC(O)c1ccc(NS(C)(=O)=O)cc1 (centres undefined)
Potency [1]: inactive
Potency [2]: inactive
outcome [3]: inactive
Potency [4]: inactive
Potency [5]: inactive
Potency [6]: inactive
Potency [7]: inactive
Potency [8]: inactive
Potency [9]: inactive
Potency [10]: inactive
Potency [11]: inactive
max response [12]: 4.96%
Potency [13]: inactive
Potency [14]: inactive
Potency [15]: inactive
Potency [16]: inactive
Potency [17]: inactive

CCN(Cc1ccncc1)C(=O)C(CO)c1ccccc1 (centres undefined)
Potency [1]: inactive
Potency [2]: inactive
outcome [3]: inactive
Potency [4]: inactive
Potency [5]: inactive
Potency [7]: inactive
Potency [8]: inactive
Potency [9]: inactive
Potency [10]: inactive
Potency [11]: inactive
Potency [13]: inactive
Potency [14]: inactive
Potency [15]: inactive
Potency [16]: inactive
Potency [17]: inactive

CC[N+](C)(C)c1cccc(O)c1
Potency [1]: inactive
Potency [2]: inactive
outcome [3]: inactive
Potency [4]: inactive
Potency [5]: inactive
Potency [6]: inactive
Potency [8]: inactive
Potency [9]: inactive
Potency [10]: inactive
Potency [11]: inactive
max response [12]: -7.12%
Potency [13]: inactive
Potency [14]: inactive
Potency [16]: inactive
Potency [17]: inactive

Nc1ccc(S(=O)(=O)Nc2ccnn2-c2ccccc2)cc1
Potency [1]: inactive
activity change, negative = cytotoxicity [2]: -2.16% [at 15.8 µM]
outcome [3]: inactive
Potency [4]: inactive
activity change, negative = cytotoxicity [5]: 1% [at 15.8 µM]
activity change, negative = cytotoxic [6]: 5.86% [at 15.8 µM]
cytotoxicity [7]: 1.17% [at 15.8 µM]
activity change, negative = cytotoxic [8]: 0.768% [at 15.8 µM]
Potency [9]: inactive
activity change, negative = cytotoxicity [10]: 9.13% [at 15.8 µM]
viability change, negative = cytotoxic [11]: -7.88% [at 15.8 µM]
activity change [13]: 1.21% [at 15.8 µM, active compounds read high]
cytotoxicity increase [14]: 2.84% [at 15.8 µM]
activity change, negative = cytotoxic [15]: 1.3% [at 15.8 µM]
cytotoxicity increase [17]: 1.49% [at 15.8 µM]

O=C(CCCN1CCN(c2ccccn2)CC1)c1ccc(F)cc1
Potency [1]: inactive
Potency [2]: inactive
outcome [3]: inactive
Potency [4]: inactive
Potency [18]: inactive
activity change, positive = activation [19]: -14.3% [at 42.5 µM]
Potency [5]: inactive
Potency [7]: inactive
Potency [8]: inactive
Potency [9]: inactive
Potency [11]: inactive
Potency [13]: inactive
Potency [14]: inactive
Potency [15]: inactive
Potency [17]: inactive

C=C(C)CS(=O)(=O)O
Potency [1]: inactive
Potency [2]: inactive
outcome [20]: inactive
Potency [4]: inactive
Potency [18]: inactive
activity change, positive = activation [19]: 0.527%
Potency [5]: inactive
Potency [6]: inactive
Potency [7]: inactive
Potency [8]: inactive
Potency [9]: inactive
Potency [10]: inactive
Potency [11]: inactive
max response [12]: -0.0402%
Potency [13]: inactive
Potency [14]: inactive
Potency [15]: inactive
Potency [16]: inactive
Potency [17]: inactive

COc1ccccc1OCC(O)CN1CCN(CC(=O)Nc2c(C)cccc2C)CC1 (centres undefined)
Potency [1]: inactive
Potency [2]: inactive
outcome [3]: inactive
Potency [4]: inactive
Potency [5]: inactive
Potency [6]: inactive
Potency [7]: inactive
Potency [8]: inactive
Potency [9]: inactive
Potency [10]: inactive
Potency [11]: inactive
Potency [13]: inactive
Potency [14]: inactive
Potency [15]: inactive
Potency [17]: inactive

CC(C)(C)NCCNC(C)(C)C
Potency [1]: inactive
Potency [2]: inactive
outcome [20]: inactive
Potency [4]: inactive
Potency [18]: inactive
activity change, positive = activation [19]: 3.81%
Potency [5]: inactive
Potency [6]: inactive
Potency [7]: inactive
Potency [8]: inactive
Potency [9]: inactive
Potency [10]: inactive
Potency [11]: inactive
max response [12]: -0.754%
Potency [13]: inactive
Potency [14]: inactive
Potency [15]: inactive
Potency [16]: inactive
Potency [17]: inactive

N=C(N)c1ccccc1
Potency [1]: inactive
Potency [2]: inactive
outcome [3]: inactive
Potency [4]: inactive
Potency [5]: inactive
Potency [6]: inactive
Potency [7]: inactive
Potency [8]: inactive
Potency [9]: inactive
Potency [10]: inactive
Potency [11]: inactive
max response [12]: -0.53%
Potency [13]: inactive
Potency [14]: inactive
Potency [15]: inactive
Potency [16]: inactive
Potency [17]: inactive

CN(C)CCCSc1ccccc1NC(=O)/C=C/c1ccccc1
Potency [1]: inactive
Potency [2]: inactive
outcome [20]: inactive
Potency [4]: inactive
Potency [18]: inactive
activity change, positive = activation [19]: 9.36% [at 42.5 µM]
Potency [5]: inactive
Potency [6]: inactive
Potency [7]: 16.9 µM (active)
Potency [8]: inactive
Potency [9]: 19 µM (active)
Potency [10]: inactive
Potency [11]: inactive
max response [12]: -11.2%
Potency [13]: 19 µM (active)
Potency [14]: 21.3 µM (active)
Potency [15]: inactive
Potency [17]: 19 µM (active)

O=C(O)CN(CCOCCOCCN(CC(=O)O)CC(=O)O)CC(=O)O
activation [1]: -8.79% [at 0.349 µM]
activity change, negative = cytotoxicity [2]: -1.26% [at 0.29 µM]
activation (H2AX phosphorylation) [3]: -0.327% [at 0.582 µM]
activity change, negative = cytotoxicity [4]: 3.97% [at 0.582 µM]
activity, negative = inhibition [18]: 2.61% [at 0.349 µM]
activity change, positive = activation [19]: 1.46% [at 0.349 µM]
activity change, negative = cytotoxicity [5]: -0.276% [at 0.29 µM]
activity change, negative = cytotoxic [6]: 6.99% [at 0.29 µM]
cytotoxicity [7]: 0.267% [at 0.29 µM]
activity change, negative = cytotoxic [8]: 0.968% [at 0.29 µM]
cytotoxicity increase [9]: 0.853% [at 0.29 µM]
activity change, negative = cytotoxicity [10]: -0.382% [at 0.29 µM]
viability change, negative = cytotoxic [11]: -0.725% [at 0.29 µM]
cytotoxicity increase [14]: -23.6% [at 0.29 µM]
activity change, negative = cytotoxic [15]: 3% [at 0.29 µM]
cytotoxicity [16]: -22.1% [at 0.29 µM]
cytotoxicity increase [17]: -20% [at 0.29 µM]
